# According to PubChem BioAssay (Tox21):
# The source made the active and inactive calls. Calls follow the shape of the full dose curve.
# Target: Thyrotropin-releasing hormone receptor (Homo sapiens) (UniProt P34981)
# Test: qHTS assay to identify small molecule agonists of the thyrotropin-releasing hormone receptor (TRHR) signaling pathway (AID 1346891);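 as to activation: HEK293 cells expressing TRHR with calcium dye readout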
# Details: TRHR-HEK293 calcium fluorescence, agonist mode; series mostly up to 57.6 µM; activation: at the top concentration
# From the text: National Center for Advancing Translational Sciences [NCATS] NIH Chemical Genomics Center [NCGC] U.S. Environmental Protection Agency [EPA] National Institutes of Environmental Health Sciences [NIEHS] National Toxicology Program [NTP] Assay overview: Thyrotropin-releasing hormone (TRH) receptor (TRHR) is a G-protein-coupled receptor which binds the tripeptide thyrotropin releasing hormone. TRHR is found in the brain and, when bound by TRH, acts (through phospholipase C) to increase intracellular inositol trisphosphate. It plays a crucial role in the anterior pituitary where it controls the synthesis and secretion of thyroid stimulating hormone and prolactin. The TRHR-Hek293 assay is a cell-based assay, and it has the potential to screen G protein-coupled receptors. A compound/drug can either activate (agonist) or suppress (antagonist) GPCRs that can be monitored by levels of intracellular calcium. Using this assay, the Tox21 10K compound library was screened to identify potential TRHR agonists.
# Assay Protocol Summary: The TRHR-Hek293 cells were dispensed at 1500cells/4uL/well in 1536-well black-clear bottom plates using a Multidrop dispenser. After the assay plates were incubated at a 37 C/5% CO2 incubator for 18 hours, 4 uL of Dye-Loading Solution was added to each well. The plates were incubated at 37 C for 2 hours. For agonist mode, 23 nL of compounds dissolved in DMSO, positive controls or DMSO only was transferred to the assay plate by a pin tool. The fluorescence intensity in the plates was measured using FDSS 7000EX kinetic plate reader for 3 min at 1 sec intervals. Each test compound was measured at 15 concentrations and in triplicates.
# % is scaled to controls: 0 for no effect and ±100 for the full control effect; potency is read from the fitted curve at half-maximal effect.
# Sequence of Thyrotropin-releasing hormone receptor (Homo sapiens) (P34981 whole entry, looked up): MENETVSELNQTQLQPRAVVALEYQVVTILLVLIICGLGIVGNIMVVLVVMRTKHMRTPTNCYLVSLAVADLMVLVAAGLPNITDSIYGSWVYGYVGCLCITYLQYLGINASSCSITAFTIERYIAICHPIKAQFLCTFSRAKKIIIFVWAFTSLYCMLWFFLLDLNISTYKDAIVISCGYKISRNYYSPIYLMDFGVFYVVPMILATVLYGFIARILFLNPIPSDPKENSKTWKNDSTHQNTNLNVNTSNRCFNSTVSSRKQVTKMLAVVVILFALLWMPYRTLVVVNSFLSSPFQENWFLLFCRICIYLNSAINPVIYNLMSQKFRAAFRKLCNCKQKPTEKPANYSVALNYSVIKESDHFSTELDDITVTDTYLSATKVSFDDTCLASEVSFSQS
Structure (SMILES),activation,Potency
CSc1ccc(/C=C2/C(C)=C(CC(=O)O)c3cc(F)ccc32)cc1,0.424% [at 26.5 µM] (inactive),
Cc1cc(O)c(C(C)(C)C)cc1Sc1cc(C(C)(C)C)c(O)cc1C,14.7% (inactive),
CCCCCCCCCCn1cc[n+](CCCCCCCCCC)c1C,3.89% (inactive),
NNc1nc(-c2ccccc2)cs1,-0.217% (inactive),
CCc1cc(Cc2cc(CC)c(N)c(CC)c2)cc(CC)c1N,-0.347% (inactive),
CN(C)c1ccc(C2(c3ccc(N(C)C)cc3)OC(=O)c3cc(N(C)C)ccc32)cc1,0.935% (inactive),
C1CCCC1,0.0127% (inactive),
COc1cccc2c1C(=O)c1c(O)c3c(c(O)c1C2=O)C[C@@](O)(C(=O)CO)C[C@@H]3O[C@H]1C[C@H](N)[C@H](O[C@@H]2CCCCO2)[C@H](C)O1,2.46% [at 26.5 µM] (inactive),
Nc1ccc2c3c(cccc13)-c1ccccc1-2,,31.2 µM (active)
CS(=O)(=O)CCNCc1ccc(-c2ccc3ncnc(Nc4ccc(OCc5cccc(F)c5)c(Cl)c4)c3c2)o1,-0.191% [at 26.5 µM] (inactive),
CCN(CCC#N)c1ccc(N=Nc2c(Cl)cc([N+](=O)[O-])cc2Cl)cc1,0.457% (inactive),
CCCN(CCC)c1c([N+](=O)[O-])cc(C(F)(F)F)c(N)c1[N+](=O)[O-],0.934% (inactive),
CN1CCC(Nc2ncc3ncnc(Nc4ccc(F)c(Cl)c4)c3n2)CC1,0.145% [at 26.5 µM] (inactive),
O=c1c(-c2ccccc2)c1-c1ccccc1,-0.0526% [at 26.5 µM] (inactive),
CCC(N)(CO)CO,0.0097% (inactive),
CCCC(c1cc(C(C)(C)C)c(O)cc1C)c1cc(C(C)(C)C)c(O)cc1C,0.269% (inactive),
OC1(c2ccc(Cl)c(C(F)(F)F)c2)CCN(CCCC(c2ccc(F)cc2)c2ccc(F)cc2)CC1,1.91% [at 26.5 µM] (inactive),
O=c1cc(-c2ccc(O)cc2)oc2cc(O)cc(O)c12,,inactive
CNc1ccc(O)cc1,-0.175% (inactive),
N=C1N=C(N)c2cc3ccccc3cc21,1.11% (inactive),

Structure (SMILES),activation,Potency
CC(C)n1nc(-c2cc3cc(O)ccc3[nH]2)c2c(N)ncnc21,0.0118% [at 26.5 µM] (inactive),
Cc1cc(O)c(Cl)c(C)c1Cl,-0.379% (inactive),
Cc1c(C)c2c(c(C)c1O)CCC(C)(COc1ccc(CC3SC(=O)NC3=O)cc1)O2 (stereo not given),,inactive
CCC(Cl)C(Cl)C(Cl)CC(Cl)C(Cl)C(C)Cl (stereo not given),0.563% (inactive),
CC(C)=CCOc1ccc(/C=C/C(=O)c2ccc(OCC=C(C)C)cc2OCC(=O)O)cc1,-0.477% [at 26.5 µM] (inactive),
CCCCCCCCn1sc(Cl)c(Cl)c1=O,6% (inactive),
COc1cc(/C=C/C(=O)O[C@H]2CC[C@]34C[C@]35CC[C@]3(C)[C@@H]([C@H](C)CCC=C(C)C)CC[C@@]3(C)[C@@H]5CC[C@H]4C2(C)C)ccc1O,3.07% [at 26.5 µM] (inactive),
CN(C)C(=O)C1(N2CCCCC2)CCN(CC[C@@]2(c3ccc(Cl)c(Cl)c3)CN(C(=O)c3ccccc3)CCO2)CC1,7.97% (inactive),
NNc1nc(-c2ccc([N+](=O)[O-])cc2)cs1,4.43% (inactive),
C[C@H]1[C@H]2CC[C@H]3[C@@H]4CC=C5C[C@@H](N(C)C)CC[C@]5(C)[C@H]4CC[C@]23CN1C,0.105% [at 26.5 µM] (inactive),
CCN(CC)CCCC(C)Nc1c2ccc(Cl)cc2nc2ccc(OC)cc12 (stereo not given),16.1% [at 26.5 µM] (inactive),
Cc1c(C)c2c(c(C)c1OC(=O)CCC(=O)O)CC[C@@](C)(CCC[C@H](C)CCC[C@H](C)CCCC(C)C)O2,-0.343% (inactive),
Cc1cc(O)c(C(C)(C)C)cc1C(C)(C)C,23.6% (inactive),
O=C(OC[C@H]1O[C@@H](OC(=O)c2cc(O)c(O)c(OC(=O)c3cc(O)c(O)c(O)c3)c2)[C@H](OC(=O)c2cc(O)c(O)c(OC(=O)c3cc(O)c(O)c(O)c3)c2)[C@@H](OC(=O)c2cc(O)c(O)c(OC(=O)c3cc(O)c(O)c(O)c3)c2)[C@@H]1OC(=O)c1cc(O)c(O)c(OC(=O)c2cc(O)c(O)c(O)c2)c1)c1cc(O)c(O)c(OC(=O)c2cc(O)c(O)c(O)c2)c1,0.113% [at 11.8 µM] (inactive),
CC(C)OC(=O)c1cc2c(OCC(O)CNC(C)(C)C)cccc2[nH]1 (stereo not given),-0.192% [at 26.5 µM] (inactive),
Fc1ccc([C@@H]2CCNC[C@H]2COc2ccc3c(c2)OCO3)cc1,0.0362% [at 26.5 µM] (inactive),
Cn1cc(C(=O)[C@@H]2CCc3nc[nH]c3C2)c2ccccc21,0.227% [at 26.5 µM] (inactive),
O=C(Oc1cccc2cccnc12)c1ccccc1,-0.0209% [at 26.5 µM] (inactive),
O=C(Nc1ccc(Oc2ccc(Cl)cc2)c(Cl)c1)c1cc(I)cc(I)c1O,4.75% [at 26.5 µM] (inactive),
OCCN(CCO)c1nc(N2CCCCC2)c2nc(N(CCO)CCO)nc(N3CCCCC3)c2n1,,12 µM (active)
